Assay results as given in PubChem BioAssay (EPA / NIEHS).
Calls of active or inactive are those of the source. The calls were made as follows: active = hit-call score of the fitted dose curve at least 0.9, where 1 is the maximum; inactive = score below 0.9.

How the values were obtained:
Settings in all cases: mRNA level, 48 h; actives raise or lower the signal
[1] = read-out: succinate dehydrogenase complex iron sulfur subunit B (SDHB), SDHB (gene 6390); test: LTEA_HepaRG_SDHB: Life Technologies and Expression Analysis (LTEA) Assay for succinate dehydrogenase complex iron sulfur subunit B (SDHB) using HepaRG (AID 2283528)
In short: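 HepaRG, 48 h exposure, 8-pt half-log series from 100 uM in 0.5% DMSO, duplicates. Readout: SDHB mRNA by Fluidigm qRT-PCR vs housekeeping genes; bidirectional fit relative to DMSO.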

[2] = read-out: Signal transducer and activator of transcription 3 (Homo sapiens) (UniProt P40763); test: LTEA_HepaRG_STAT3: Life Technologies and Expression Analysis (LTEA) Assay for Signal transducer and activator of transcription (STAT3) using HepaRG (AID 2283529)
In short: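 Read-out is STAT3 mRNA level by qRT-PCR, normalized to three housekeeping genes, in human HepaRG liver cells treated for 48 h. Concentrations ran from 100 uM downward in half-log steps; curves were fitted for gain or loss relative to 0.5% DMSO.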

[3] = read-out: solute carrier (SLCO1B1), SLCO1B1 (gene 10599); test: LTEA_HepaRG_SLCO1B1: Life Technologies and Expression Analysis (LTEA) Assay for solute carrier (SLCO1B1) using HepaRG (AID 2283530)
In short: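 Differentiated human HepaRG cells were exposed for 48 h in serum-free induction medium to eight half-log concentrations, top 100 uM, in 0.5% DMSO. SLCO1B1 mRNA was measured by qRT-PCR, normalized to ACTB, GAPDH and POLR2A, and fitted bidirectionally against DMSO.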

[4] = read-out: sulfotransferase 2A1 (SULT2A1), SULT2A1 (gene 6822); test: LTEA_HepaRG_SULT2A1: Life Technologies and Expression Analysis (LTEA) Assay for sulfotransferase 2A1 (SULT2A1) using HepaRG (AID 2283531)
In short: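 HepaRG human liver cells, 48 h exposure in serum-free induction medium to 8 half-log concentrations topping at 100 µM (0.5% DMSO), duplicate wells. SULT2A1 mRNA measured by TaqMan qRT-PCR, normalized to ACTB/GAPDH/POLR2A; bidirectional fit against DMSO.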

[5] = read-out: Transforming Growth Factor (TGFA), TGFA (gene 7039); test: LTEA_HepaRG_TGFA: Life Technologies and Expression Analysis (LTEA) Assay for Transforming Growth Factor (TGFA) using HepaRG (AID 2283532)
In short: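 HepaRG (human liver line), 48 h exposure, 8 conc. half-log down from 100 uM, 0.5% DMSO vehicle, duplicates; serum-free induction medium. TGFA mRNA by TaqMan qRT-PCR, ACTB/GAPDH/POLR2A normalization; gain/loss fit vs DMSO.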

[6] = read-out: Transforming Growth Factor (TGFB1), TGFB1 (gene 7040); test: LTEA_HepaRG_TGFB1: Life Technologies and Expression Analysis (LTEA) Assay for Transforming Growth Factor (TGFB1) Transporter using HepaRG (AID 2283533)
In short: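 Differentiated HepaRG cells exposed 48 hr in serum-free induction medium to eight half-log concentrations up to 100 uM (0.5% DMSO), duplicate; TGFB1 mRNA by TaqMan qRT-PCR normalised to ACTB, GAPDH, POLR2A; bidirectional fit against DMSO.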

TIMP1, TIMP1 (gene 7076) = test: LTEA_HepaRG_TIMP1: Life Technologies and Expression Analysis (LTEA) Assay for TIMP1 using HepaRG (AID 2283534)
In short: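 Differentiated HepaRG cells exposed 48 h in serum-free induction medium, duplicates, eight half-log concentrations from 100 uM in 0.5% DMSO. TIMP1 mRNA by qRT-PCR normalized to ACTB, GAPDH, POLR2A; bidirectional fitting against DMSO.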

[7] = read-out: Tumor necrosis factor receptor 1 (TNFRSF1A), TNFRSF1A (gene 7132); test: LTEA_HepaRG_TNFRSF1A: Life Technologies and Expression Analysis (LTEA) Assay for Tumor necrosis factor receptor 1 (TNFRSF1A) using HepaRG (AID 2283535)
In short: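 Differentiated HepaRG cells in serum-free induction medium, exposed 48 h in duplicate to 8 half-log concentrations up to 100 uM in 0.5% DMSO. TNFRSF1A mRNA by Fluidigm TaqMan qRT-PCR, normalized to ACTB, GAPDH, POLR2A; bidirectional fit.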

[8] = read-out: Thyroid Hormone Responsive (THRSP), THRSP (gene 7069); test: LTEA_HepaRG_THRSP: Life Technologies and Expression Analysis (LTEA) Assay for Thyroid Hormone Responsive (THRSP) using HepaRG (AID 2283536)
In short: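 mRNA induction or loss relative to 0.5% DMSO vehicle was fitted bidirectionally across an eight-point curve whose highest exposure was 100 uM. Human HepaRG liver cells received chemicals in duplicate over 48 h before RNA extraction.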

[9] = read-out: UDP glucuronosyltransferase (UGT1A1), UGT1A1 (gene 54658); test: LTEA_HepaRG_UGT1A1: Life Technologies and Expression Analysis (LTEA) Assay for UDP glucuronosyltransferase (UGT1A1) using HepaRG (AID 2283538)
In short: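 Human liver HepaRG cultures receive test chemical for 48 h, up to 100 uM in 0.5% DMSO, with phenobarbital induction controls. UGT1A1 mRNA is measured by qRT-PCR and normalized to ACTB, GAPDH and POLR2A.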

Measured: AC50

Chain of Signal transducer and activator of transcription 3 (Homo sapiens) (P40763 whole entry, looked up): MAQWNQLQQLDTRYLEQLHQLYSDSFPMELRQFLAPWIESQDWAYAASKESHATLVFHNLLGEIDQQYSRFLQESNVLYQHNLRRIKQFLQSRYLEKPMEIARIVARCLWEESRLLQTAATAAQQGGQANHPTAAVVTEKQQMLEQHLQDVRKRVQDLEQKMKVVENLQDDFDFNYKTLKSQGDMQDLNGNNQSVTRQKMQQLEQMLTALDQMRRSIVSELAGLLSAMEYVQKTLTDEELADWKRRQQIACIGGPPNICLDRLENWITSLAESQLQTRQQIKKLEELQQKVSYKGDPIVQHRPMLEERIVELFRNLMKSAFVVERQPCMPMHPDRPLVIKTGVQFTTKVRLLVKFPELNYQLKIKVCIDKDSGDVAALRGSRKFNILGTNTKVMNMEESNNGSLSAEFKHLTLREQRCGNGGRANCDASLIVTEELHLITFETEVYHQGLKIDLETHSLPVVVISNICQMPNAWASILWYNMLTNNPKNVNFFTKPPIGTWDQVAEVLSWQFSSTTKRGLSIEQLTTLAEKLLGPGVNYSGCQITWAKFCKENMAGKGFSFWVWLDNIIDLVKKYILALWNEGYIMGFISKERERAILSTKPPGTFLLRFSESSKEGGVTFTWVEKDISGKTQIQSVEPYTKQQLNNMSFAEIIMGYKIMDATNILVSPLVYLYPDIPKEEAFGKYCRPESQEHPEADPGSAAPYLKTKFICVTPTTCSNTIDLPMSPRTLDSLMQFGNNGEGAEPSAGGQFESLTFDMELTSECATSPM

COc1cc(C(C)C)c2c(c1)S(=O)(=O)N(COc1cc(=O)n3cccc(OCCN4CCCCC4)c3n1)C2=O
active: [3] 21.1 µM | [4] 23.7 µM | TIMP1, TIMP1 (gene 7076) 19.8 µM | [8] 20.8 µM | [9] 22.6 µM
inactive: [1] | [2] | [5] | [6] | [7]

NC(=O)N1c2ccccc2C=Cc2ccccc21
active: [9] 21.6 µM
not listed: [3]
inactive: all other assays above

Cn1c(=O)c2[nH]cnc2n(C)c1=O
active: [7] 0.276 µM
not listed: [3]
inactive: all other assays above

CC(C)CC(C)O (configuration not stated)
not listed: [3]
inactive: all other assays above

O=c1[nH]cnc2c1ncn2[C@H]1CC[C@@H](CO)O1
not listed: [3]
inactive: all other assays above

CCCCOC(=O)c1ccccc1
not listed: [3]
inactive: all other assays above

CCN(CC)C(=S)SSC(=S)N(CC)CC
not listed: [3] | [4]
inactive: all other assays above

O=S1(=O)CCCO1
not listed: [3]
inactive: all other assays above

C[C@@H](Oc1ccc(CNC(=O)c2cccnc2Oc2ccc3c(c2)OCO3)c(F)c1)C(=O)O
not listed: [3]
inactive: all other assays above

c1ccc2ncccc2c1
not listed: [3]
inactive: all other assays above

c1ccc(C(O[C@@H]2CCCN(CCc3ccc4c(c3)OCO4)C2)c2ccccc2)cc1
active: [4] 79.3 µM | [5] 77.1 µM | [6] 9.92 µM | [7] 85.9 µM | [9] 79.1 µM
inactive: [1] | [2] | TIMP1, TIMP1 (gene 7076) | [8]

OCC(CO)(CO)CO
not listed: [1] | [3]
inactive: all other assays above

Cc1ncc([C@@H](CCCCCCc2ccc3c(n2)NCCC3)CC(=O)O)cn1
not listed: [3]
inactive: all other assays above

OC[C@H]1O[C@@](CO)(O[C@H]2O[C@H](CO)[C@@H](O)[C@H](O)[C@H]2O)[C@@H](O)[C@@H]1O
not listed: [3]
inactive: all other assays above

c1ccc2cc3ccccc3cc2c1
active: [9] 13.1 µM
not listed: [3]
inactive: all other assays above

CCCCN1C(=O)[C@@H]([C@H](O)C2CCCCC2)NC(=O)C12CCN(Cc1ccc(Oc3ccc(C(=O)O)cc3)cc1)CC2
inactive: [5] | TIMP1, TIMP1 (gene 7076)
active: [1] 1.56 µM | [2] 3.21 µM | [4] 3.91 µM | [6] 0.34 µM | [7] 6.08 µM | [8] 1.27 µM | [9] 2.79 µM

O=C(O)[C@H](O)[C@@H](O)C(=O)O
not listed: [3]
inactive: all other assays above

CCCCCCCCCCCCCCO
not listed: [3]
inactive: all other assays above

OCCOCCOCCO
not listed: [3]
inactive: all other assays above

CC(C)CCCCCCOC(=O)C1CCCCC1C(=O)OCCCCCCC(C)C (configuration not stated)
active: [4] 9.92 µM | [7] 0.00316 µM
not listed: [3]
inactive: all other assays above

NNC(=O)c1ccncc1
not listed: [3]
inactive: all other assays above

CCCCCCCCCC
not listed: [3]
inactive: all other assays above

CCCCCCCC/C=C\CCCCCCCC(=O)OC[C@@H](O)[C@H]1OC[C@H](O)[C@H]1O
not listed: [3]
inactive: all other assays above

CCOC(N)=O
not listed: [3]
inactive: all other assays above

CC(=O)c1ccccc1
not listed: [3]
inactive: all other assays above

O=C(O)c1cccc(C(=O)O)c1
not listed: [3] | [6]
inactive: all other assays above

C=CN1CCCC1=O
not listed: [3]
inactive: all other assays above

CCCC(CCC)C(=O)O
not listed: [3]
inactive: all other assays above

COc1cc2c(c(OC)c1OC)-c1ccc(OC)c(=O)cc1[C@@H](NC(C)=O)CC2
inactive: [2] | TIMP1, TIMP1 (gene 7076) | [7]
active: [1] 0.138 µM | [4] 0.181 µM | [5] 0.0871 µM | [6] 0.04 µM | [8] 0.073 µM | [9] 0.113 µM

Nc1ccn([C@@H]2O[C@H](CO)[C@@H](O)[C@@H]2O)c(=O)n1
not listed: [3]
inactive: all other assays above

CCCCCCCCN(C)C
not listed: [3]
inactive: all other assays above

OC(CCl)CCl
not listed: [3]
inactive: all other assays above

CCn1nc(C)c2c1C(=O)NCC(c1ccc(O)cc1)=N2
active: [9] 34.1 µM
not listed: [3]
inactive: all other assays above

CCCCCOC(C)=O
not listed: [3]
inactive: all other assays above

NC(=O)N(O)[C@@H]1COc2cc(OCc3ccccc3)ccc21
not listed: [3]
inactive: all other assays above

O=S(=O)(O)c1ccc(N=Nc2c(O)ccc3cc(S(=O)(=O)O)ccc23)cc1
not listed: [3]
inactive: all other assays above
